CYP2C9 inh – human CYP2C9 inhibition; CYP2C9 Supersomes, luciferin-H conversion, luminescence; inhibition, % at 5 µM; 96,000 compounds, 20% hits; AID 777;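 active = blocking of liver enzyme CYP2C9 beyond about 50% at 5 µM, limit read from the data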
CYP2C19 inh – human CYP2C19 inhibition; P33261; CYP2C19 Supersomes, luciferin-H EGE luminescence, 30 min; inhibition, % at 5 µM; 96,000 compounds, 21% hits; AID 778;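 active = CYP2C19 inhibition above a set limit at 5 µM in the primary screen, cut at about 50% in these data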;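 also: plate controls were negative control wells for no effect and 2.5 mM tranylcypromine positive control for full effect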
Target sequence (P33261 whole entry, looked up): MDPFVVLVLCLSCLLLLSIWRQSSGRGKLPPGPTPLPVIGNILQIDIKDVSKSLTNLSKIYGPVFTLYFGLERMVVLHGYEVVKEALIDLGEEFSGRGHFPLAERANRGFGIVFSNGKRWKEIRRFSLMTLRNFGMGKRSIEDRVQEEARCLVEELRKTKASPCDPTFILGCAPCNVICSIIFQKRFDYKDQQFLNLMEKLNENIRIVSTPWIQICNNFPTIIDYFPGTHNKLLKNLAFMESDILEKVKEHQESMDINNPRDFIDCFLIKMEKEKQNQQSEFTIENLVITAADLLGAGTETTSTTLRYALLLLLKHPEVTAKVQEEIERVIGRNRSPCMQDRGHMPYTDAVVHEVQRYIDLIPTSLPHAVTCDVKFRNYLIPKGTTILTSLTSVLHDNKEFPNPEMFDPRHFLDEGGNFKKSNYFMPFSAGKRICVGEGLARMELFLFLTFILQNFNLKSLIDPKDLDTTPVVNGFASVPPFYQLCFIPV
CYP2C19 activ – cytochrome P450 2C19 (human) activation; P33261; recombinant CYP2C19, luciferin-H EGE luminescence; active compounds read high; 0 = fully inhibited enzyme, 1 = untreated enzyme; activation factor at 5 µM; 96,000 tested, under 10 active;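 active = activation factor of at least 2 at 5 µM in the primary screen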;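 also: 0 = wells with 2.5 mM tranylcypromine and 1 = vehicle-only wells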
sEH inh – inhibitors of human soluble epoxide hydrolase; inhibition, % at 2 µM; recombinant human sEH enzymatic activity assay; 91,000 compounds, 0.34% hits; P34913; in the data active = inhibition above about 80%
sEH act – increases human soluble epoxide hydrolase activity; P34913; purified human sEH enzymatic activity, activator screen; activation, % at 2 µM; 91,000 compounds, 0.04% hits; AID 717; in the data active = activation above about 37%
CYP2C9 act – activators of human CYP2C9 | recombinant CYP2C9, luciferin-H conversion, luminescence; active compounds read high; factor 1 = untreated enzyme, 0 = blocked | 96,000 compounds, 1.4% hits | activation factor at 5 µM;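 active = activation factor of 2 or more for CYP2C9 at a 5 µM dose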;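 also: 0 = sulfaphenazole-blocked wells and 1 = vehicle-only wells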
* = called active by the depositor; x = no result given. Shown are actives, neighbours in structure and some others; about 27% of the full set was active somewhere.

SMILES	CYP2C9 inh	CYP2C19 inh	CYP2C19 activ	sEH inh	sEH act	CYP2C9 act
N#Cc1nc(COc2ccccc2)oc1N1CCCCC1	34	50	0.5	-4	2	0.7
CCOC(=O)c1oc2ccc(S(=O)(=O)n3nc(-c4ccc(C)cc4)cc3N)cc2c1C	96*	48	0.5	-4	3	0
CCOc1cc(S(=O)(=O)n2c(C)nc3ccccc32)ccc1F	86*	99*	0	-11	11	0.1
CCc1nnc(NC(=O)c2ccc(S(=O)(=O)N3CCOCC3)cc2)s1	2	-6	1.1	7	-8	1
Cn1c(=O)[nH]c(=O)c2c1nc(NCCCO)n2Cc1ccc(F)cc1	8	10	0.9	7	-6	0.9
Cc1cc(-c2[nH]nc3c2C(c2ccsc2)C(C#N)=C(N)O3)c(C)s1 (centres undefined)	93*	84*	0.2	-10	10	0.1
O=C(COC(=O)c1cccnc1Nc1cccc(C(F)(F)F)c1)NCc1ccc2c(c1)OCO2	-2	-8	1.1	x	x	1
CCCC1=C(C(=O)OCC)C(c2ccccc2OCC)NC(=O)N1C (centres undefined)	81*	81*	0.2	-11	11	0.2
CCOC(=O)c1cc2sccc2n1CCCN1C(=O)c2ccccc2C1=O	69*	32	0.7	8	-9	0.3
O=C(CN1C(=O)C2C3C=CC(C3)C2C1=O)NCCC1=CCCCC1 (centres undefined)	15	51*	0.5	13	-14	0.9
O=c1c2c3c(sc2n(CCN2CCCC2)c(=O)n1Cc1ccco1)CCCCC3	52*	36	0.6	x	x	0.5
Cc1nn2c(N)csc2nc1=O	-16	-15	1.1	6	-7	1.2
CCC(=O)c1ccc(OCc2ccc(C(=O)OC)o2)c(OC)c1	56*	40	0.6	x	x	0.4
O=S(=O)(Nc1ccc(Cl)c(C(F)(F)F)c1)c1cnc[nH]1	99*	96*	0	x	x	0
Cc1ccc(S(=O)(=O)NC2=C(N3CCN(Cc4ccccc4)CC3)C(=O)c3ccccc3C2=O)cc1	63*	-5	1.1	1	-2	0.4
CCCCC(c1nnnn1CS(=O)(=O)c1ccc(C)cc1)N1CCN(c2ccccc2)CC1 (centres undefined)	69*	65*	0.4	-1	1	0.3
CCOC(=O)N1CCN(Cc2cc(=O)oc3cc4c(cc23)CCC4)CC1	10	26	0.7	6	-2	0.9
Cn1nc(CC(=O)NCCN2C(=O)CSC2=O)c2ccccc2c1=O	-15	70*	0.3	x	x	1.2
Cn1cc(Cl)c(C(=O)OCC(=O)Nc2ccccc2)n1	22	83*	0.2	-7	9	0.8
CCOC(=O)C1=C(C)OC(N)=C(C#N)C1c1c(C)nn(-c2ccc(C)cc2)c1Cl (centres undefined)	97*	100*	0	2	-1	0
CN(C)/C=N/c1sccc1C(N)=O	-16	-9	1.1	21	-19	1.2
CC1CCN(S(=O)(=O)c2ccc(NC(=O)CN3CCN(C)CC3)cc2)CC1	-7	-2	1	2	-2	1.1
COc1ccc(-n2c(Cc3cccn3C)nnc2SCC(=O)Nc2cccc(F)c2)cc1	50*	51*	0.5	x	x	0.5
COc1ccc(C(=O)NCC(C)C)c(OC)c1	x	x	x	11	-6	x
COc1cc(/C=N/n2nnnc2N)ccc1O	-2	6	0.9	-2	4	1
SMILES	CYP2C9 inh	CYP2C19 inh	CYP2C19 activ	sEH inh	sEH act	CYP2C9 act
c1ccc(CCSc2nccn2-c2ccccc2)cc1	54*	61*	0.4	-3	5	0.5
CNC(=O)c1ccc(OCc2ccccc2)c(OC)c1	31	28	0.7	-10	11	0.7
COc1ccc(OC)c(S(=O)(=O)N2CCC(C(=O)Nc3ccc(C)c(C)c3)CC2)c1	-145	29	0.7	66	-66	2.5*
COc1cccc(NC(=O)Cn2c(-c3cncs3)nc3ccccc32)c1	83*	76*	0.2	-5	3	0.2
CCOc1ccc(OCc2ccc(C(=O)N3CCc4ccccc4C3)o2)cc1	31	51*	0.5	5	-2	0.7
Cc1onc(-c2ccccc2)c1C(=O)Nc1nc2c(s1)C(=O)CC(C)(C)C2	54*	5	0.9	-4	7	0.5
COc1cccc(/C=c2/s/c(=C(\C#N)C(=O)N3CCOCC3)n(-c3ccccc3)c2=O)c1	15	31	0.7	0	-1	0.8
CCCCC(CC)CNC(=O)c1cccs1 (centres undefined)	91*	88*	0.1	x	x	0.1
CCOC(=O)CSc1nc2cc(OC)ccc2cc1C#N	89*	46	0.5	x	x	0.1
Cc1ccc(OCC(O)CN2CCN(Cc3ccc4c(c3)OCO4)CC2)c(C)c1 (centres undefined)	13	25	0.8	-5	5	0.9
O=C1CC(Sc2nnc(-c3ccccc3)o2)C(=O)N1c1ccccc1 (centres undefined)	12	13	0.9	17	-13	0.9
CCOc1ccccc1N1CC(C(=O)Nc2nccs2)CC1=O (centres undefined)	-13	9	0.9	x	x	1.1
CCCCOc1ccccc1C1NC(=O)NC(C)=C1C(=O)OCc1ccco1 (centres undefined)	73*	61*	0.4	-10	7	0.3
CC(C)(CN=C1NS(=O)(=O)c2ccccc21)CNC(=O)CN1C(=O)c2ccccc2C1=O	46	22	0.8	-9	6	0.5
CC(=O)Nc1cccc(S(=O)(=O)N2CCCCCC2)c1	-148	75*	0.2	-9	12	2.5*
CC(=O)OC1c2ccccc2C(=O)N1c1ccccc1C (centres undefined)	-2	0	1	-4	3	1
COC(=O)c1c(-c2ccc(Br)cc2)csc1NC(=O)Cc1ccc(OC)c(OC)c1	63*	31	0.7	7	-9	0.4
O=C(NCCCn1ccnc1)c1cc(-c2ccc3c(c2)OCO3)on1	46	66*	0.3	-12	15	0.5
O=C(N/N=C\c1ccc(Cl)cc1Cl)c1sccc1-n1cccc1	51*	33	0.7	11	-11	0.5
CC(c1ccccc1)C1CC(=O)N(Cc2ccco2)C1=O (centres undefined)	34	91*	0.1	-9	8	0.7
CCOC(=O)C1=C(C)NC(=O)NC1c1cccc(O)c1 (centres undefined)	6	3	1	15	-10	0.9
CCc1c(C)nc2ncnn2c1N1CCC(C(=O)Nc2cccc(C(C)=O)c2)CC1	76*	54*	0.5	59	-59	0.2
Cc1cccn2c(=O)c3cc(C#N)c(=O)n(CC4CCCO4)c3nc12 (centres undefined)	15	24	0.8	-2	7	0.8
CCCCCc1c(O)nc(SCC(=O)O)[nH]c1=O	x	x	x	4	-2	x

Source: PubChem (several laboratories)
